Molecules are shown by their SMILES. About 570 (0.2%) of roughly 290,000 compounds were called active. Not shown: some 1% with an inconclusive outcome. Cut-off read from the data, not from the text of the source: active = inhibition mostly above about 51% (no sharp cut-off); inconclusive = no clear call, values can overlap the other calls; inactive = mostly below about 53%. Only a selection was taken, and actives are over-represented in it overall.

Voltage-dependent N-type calcium channel subunit alpha-1B (Homo sapiens), sequence (Q00975 whole entry, looked up): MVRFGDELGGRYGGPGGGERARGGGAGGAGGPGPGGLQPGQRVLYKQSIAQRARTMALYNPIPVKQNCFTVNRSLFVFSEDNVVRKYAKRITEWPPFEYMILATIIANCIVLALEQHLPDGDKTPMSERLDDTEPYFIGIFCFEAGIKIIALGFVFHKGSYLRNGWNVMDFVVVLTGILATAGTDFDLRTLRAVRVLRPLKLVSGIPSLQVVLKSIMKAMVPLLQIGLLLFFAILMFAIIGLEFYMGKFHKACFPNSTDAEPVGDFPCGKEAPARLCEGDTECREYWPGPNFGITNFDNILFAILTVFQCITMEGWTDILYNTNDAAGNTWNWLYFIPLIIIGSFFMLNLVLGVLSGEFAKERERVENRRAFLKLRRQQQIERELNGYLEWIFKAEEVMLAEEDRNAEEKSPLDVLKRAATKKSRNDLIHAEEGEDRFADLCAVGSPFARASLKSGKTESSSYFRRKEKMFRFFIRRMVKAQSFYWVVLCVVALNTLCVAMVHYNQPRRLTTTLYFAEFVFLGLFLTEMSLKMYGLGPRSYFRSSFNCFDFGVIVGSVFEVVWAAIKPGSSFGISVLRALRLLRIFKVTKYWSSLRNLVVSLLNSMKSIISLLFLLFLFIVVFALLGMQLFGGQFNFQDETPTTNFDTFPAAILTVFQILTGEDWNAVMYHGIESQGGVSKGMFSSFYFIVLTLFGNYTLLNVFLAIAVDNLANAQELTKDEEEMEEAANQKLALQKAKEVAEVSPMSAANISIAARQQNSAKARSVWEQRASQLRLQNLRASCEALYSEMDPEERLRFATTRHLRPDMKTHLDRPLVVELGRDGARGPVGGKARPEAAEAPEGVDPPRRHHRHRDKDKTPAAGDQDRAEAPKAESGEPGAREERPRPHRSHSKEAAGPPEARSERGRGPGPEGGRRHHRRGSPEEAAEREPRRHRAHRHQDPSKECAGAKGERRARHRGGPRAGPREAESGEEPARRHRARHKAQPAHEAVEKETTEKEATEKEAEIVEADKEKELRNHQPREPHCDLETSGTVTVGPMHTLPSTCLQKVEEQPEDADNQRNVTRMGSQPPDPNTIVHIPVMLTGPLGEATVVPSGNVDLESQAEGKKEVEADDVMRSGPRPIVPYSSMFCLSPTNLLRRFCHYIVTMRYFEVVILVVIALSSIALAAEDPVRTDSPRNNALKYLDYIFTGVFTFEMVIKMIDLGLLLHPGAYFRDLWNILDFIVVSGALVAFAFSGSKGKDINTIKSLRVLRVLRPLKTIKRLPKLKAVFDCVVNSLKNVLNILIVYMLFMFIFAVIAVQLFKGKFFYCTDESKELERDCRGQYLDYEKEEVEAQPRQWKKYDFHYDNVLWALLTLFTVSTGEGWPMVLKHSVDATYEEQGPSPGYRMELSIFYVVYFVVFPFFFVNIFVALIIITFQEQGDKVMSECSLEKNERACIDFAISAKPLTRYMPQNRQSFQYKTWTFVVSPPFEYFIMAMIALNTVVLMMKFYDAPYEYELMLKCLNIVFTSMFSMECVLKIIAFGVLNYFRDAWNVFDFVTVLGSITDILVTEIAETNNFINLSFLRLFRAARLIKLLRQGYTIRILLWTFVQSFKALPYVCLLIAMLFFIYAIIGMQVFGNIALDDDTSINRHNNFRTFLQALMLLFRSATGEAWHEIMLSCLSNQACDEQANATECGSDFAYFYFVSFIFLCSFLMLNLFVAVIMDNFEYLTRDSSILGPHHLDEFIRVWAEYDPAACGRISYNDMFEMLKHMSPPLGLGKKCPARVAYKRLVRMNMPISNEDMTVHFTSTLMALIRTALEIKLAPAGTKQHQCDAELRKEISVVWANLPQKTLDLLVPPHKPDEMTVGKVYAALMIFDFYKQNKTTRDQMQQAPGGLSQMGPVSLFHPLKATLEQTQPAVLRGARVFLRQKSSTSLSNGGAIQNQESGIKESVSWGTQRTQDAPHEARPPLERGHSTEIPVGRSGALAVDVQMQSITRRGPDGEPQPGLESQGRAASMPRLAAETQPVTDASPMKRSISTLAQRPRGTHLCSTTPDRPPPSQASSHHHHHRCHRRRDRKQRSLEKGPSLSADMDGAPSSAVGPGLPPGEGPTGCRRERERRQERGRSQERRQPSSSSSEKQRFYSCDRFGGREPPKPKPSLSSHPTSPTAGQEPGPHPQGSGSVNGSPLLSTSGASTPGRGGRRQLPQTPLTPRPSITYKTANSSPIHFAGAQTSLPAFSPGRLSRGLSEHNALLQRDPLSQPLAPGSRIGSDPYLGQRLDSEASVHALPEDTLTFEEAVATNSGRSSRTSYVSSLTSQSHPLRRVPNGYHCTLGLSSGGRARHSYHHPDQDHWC

The assay has as its target Voltage-dependent N-type calcium channel subunit alpha-1B (Homo sapiens) (UniProt Q00975). Briefly: disruptors of CaV2.2 binding to Mint1 – biochemical, HTRF (AID 2073). The settings on record: HTRF protein-protein interaction, Mint1-CaV2.2; at 20 µM; hits give high values. Background: TR-FRET usually uses a lanthanide donor and a delayed reading to cut background.
With `Cc1ccccc1CN(c1ccc(C(=O)NCc2ccccn2)cc1)S(C)(=O)=O`, the inhibition (usually the drop in the measured response relative to a control, in per cent) was -3.2% (inactive).

As to `COc1ccc(N2CSC3=C(C#N)C(c4cc(OC)ccc4OC)CC(=O)N3C2)c(OC)c1` (stereo not given), the inhibition is 69.2% (active). Next, `Fc1ccccc1N1CCN(C2CCCN(Cc3ccccc3C(F)(F)F)C2)CC1` (stereo not given): -0.4% (inactive); `CCOC(=O)N1CCN(C(=O)CSCc2ccccc2C)CC1`: -5.4% (inactive); `Cc1ccc(C)c(SCC(=O)NC(=O)Nc2ccc3c(c2)OCCO3)c1`: 1.2% (inactive). Take `O=C1CCCN1c1cc(Cl)ccc1Cl`: the inhibition was -4.5% (inactive). For the molecule `COc1cc(C(=O)NCCC(=O)NCCCN2CCCCC2)cc(OC)c1OC`, the inhibition is -4% (inactive).

As for `O=C1NC(=Nc2ccc(Cl)cc2)/C(=C/c2ccco2)S1`, the inhibition is 55.3% (active). `O=C(O)CC/C(=C\c1ccc(Cl)c([N+](=O)[O-])c1)c1nc2ccccc2s1`: the inhibition was 6.1% (inactive). With `O=C(Nc1cccc(Cl)c1)Nc1ccccc1C(=O)NCc1ccco1`, the inhibition is 3.4% (inactive). For `C/C(=N\NC(N)=S)C1(C)CCCCC1`, the inhibition was 1.7% (inactive).

`Fc1ccc(N=c2ssnc2Cl)c(F)c1`: the inhibition is 91.2% (active). Regarding `CC(=O)c1ccc2noc(-c3cccc(F)c3)c2c1`, the inhibition is -6.7% (inactive). Next, `COc1ccc(-c2nn(-c3ccccc3)cc2/C=C(/C#N)C(N)=O)cc1[N+](=O)[O-]`: 54.4% (active); `Cc1ccc(Nc2nc(=O)c3cccnc3s2)cc1`: 2.2% (inactive). With `COc1cc(C2c3c([nH]c(=O)[nH]c3=O)Nc3ccc4ccccc4c32)ccc1O` (stereo not given), the inhibition is -1.1% (inactive). `Cc1ccc(-c2nc(CN(C)C3CCOC3)c(C)o2)s1` (stereo not given): the inhibition is 7.1% (inactive). As to `COc1cccc(OC)c1C(=O)Nc1cccnc1`, the inhibition is -4.9% (inactive).

Consider `O=C(O)c1cccnc1-c1ncccc1C(=O)O`, for which the inhibition is -7.6% (inactive). The result for `CCn1cc(C(=O)Nc2ccc(F)c(F)c2)cn1` reads 8.5% (inactive); that for `COc1cccc2c1C(=O)C=C(C)C2=O`, -19.2% (inactive); that for `Cn1nnc2cc(NC(=O)N3CCN(c4ccccn4)CC3)ccc21`, -0.5% (inactive). As for `Cn1cc([N+](=O)[O-])c(C(=O)NCc2ccco2)n1`, the inhibition is -1.5% (inactive).

`CCOC(=O)C1C(=O)NC(SC)=C(C#N)C1c1ccccc1F` (stereo not given): the inhibition is -5.1% (inactive). For `O=c1cc2c(=O)oc3cc(O)c(O)oc3c2c(O)c1O`, the inhibition was 70% (active). As for `O=C(O)Cn1nnnc1-c1ccc(F)cc1`, the inhibition is 0% (inactive).

Take `N=C1C(c2nc3ccccc3s2)=C(O)CN1NC(=O)c1c[nH]c2ccccc12`: the inhibition was 53.4% (active). Consider `CCOc1ccc(S(=O)(=O)NCc2cccnc2)cc1C(C)C`, for which the inhibition is 1.4% (inactive). For `Clc1ccc(N=c2ssnc2Cl)nc1`, the inhibition was 38.2% (inactive).

As to `CCCCc1ccc(-c2csc(/C(C#N)=C/c3ccc(C)o3)n2)cc1`, the inhibition was 16.8% (inactive). The result for `C#CCOCCOCCOCCNc1nc(N2CCN(C(=O)[C@H](Cc3cc4ccccc4[nH]3)n3cc([C@@H](N)Cc4ccc(O)cc4)nn3)CC2)nc(N2CCN(C(=O)[C@H](Cc3cc4ccccc4[nH]3)n3cc([C@@H](N)CC(C)C)nn3)CC2)n1` reads 51.5% (active); that for `CN1CCN(c2c(F)cc3c(=O)c(C(=O)O)cn(CCF)c3c2F)CC1`, 29.5% (inactive). For the molecule `Cc1cccc(C)c1NCc1n[nH]c(=S)n1-c1ccccc1`, the inhibition is -8.3% (inactive). As for `O=Cc1cccn1-c1cccnc1`, the inhibition is 8.9% (inactive).

Turning to `COc1cc(/C=C(\C#N)c2nc3ccccc3s2)cc([N+](=O)[O-])c1O`, the inhibition is 40.5% (inactive).

In the case of `Fc1ccc(Nc2nc3ccccc3s2)cc1`, the inhibition was 3.5% (inactive).

`C#CCOCCOCCOCCNc1nc(N2CCN(C(=O)C(Cc3ccc(O)cc3)n3cc(C(N)CC(C)C)nn3)CC2)nc(N2CCN(C(=O)C(Cc3cc4ccccc4[nH]3)n3cc(C(N)Cc4ccc(O)cc4)nn3)CC2)n1` (stereo not given): the inhibition was 14.6% (inactive).

Consider `Cc1ccc(NC(=O)c2cc(N3C(=O)C=CC3=O)ccc2N2CCOCC2)cc1Cl`, for which the inhibition is -7.4% (inactive). Take `O=C(O)c1ccc(/C=C/c2nc3sc4c(c3c(=O)[nH]2)CCC4)cc1`: the inhibition is 40.5% (inactive). With `COc1ccc(N=C2S/C(=C\c3ccc(OCC(=O)O)cc3)C(=O)N2CCc2c[nH]c3ccccc23)cc1`, the inhibition was 35.3% (inactive).

Take `CCCSc1nc(N2CCOCC2)c2c(c1C#N)CC(C)(C)SC2`: the inhibition was 0.4% (inactive). Regarding `N#Cc1c(-c2cccc(Br)c2)cc(-c2ccco2)[nH]c1=O`, the inhibition was 53.9% (active). The result for `O=C(O)c1ccc(Cl)c2c1C1C=CCC1C(c1ccccn1)N2` (stereo not given) reads 23.7% (inactive); that for `CC(C)O/C(=N\S(=O)(=O)c1ccc(Cl)cc1)c1ccccc1`, 3.7% (inactive). As to `Cc1ccc(S(=O)(=O)c2cnc3cc(C)nn3c2N)cc1`, the inhibition is 9.4% (inactive). With `O=C(OCn1ncc(Cl)c(Cl)c1=O)c1ccc(F)cc1`, the inhibition was -3% (inactive).

As to `CN(C)CCNc1nc2c(c(=O)[nH]c(=O)n2C)n1CC(O)COc1ccc(Cl)cc1` (stereo not given), the inhibition is -3% (inactive). As for `O=C(O)C(Cc1c[nH]c2ccccc12)NS(=O)(=O)c1ccc(Br)cc1` (stereo not given), the inhibition was -0.4% (inactive). With `O=C(O)CCCCC1CCSS1` (stereo not given), the inhibition is 101% (active). `COc1ccc(C(=O)/C=C/C(=O)N(CC(=O)NC2CCCCC2)Cc2ccccc2)c(O)c1`: the inhibition is 64.1% (active). In the case of `C=C(C)CSc1[nH]c(=O)cc(C)c1C#N`, the inhibition is 1.3% (inactive). For `COC(=O)c1ccccc1NC(=O)CN1CCC(NC(=O)c2ccc(C)cc2)CC1`, the inhibition is -3.1% (inactive). In the case of `CCOc1ccc(CCNC(=O)CSc2nnnn2C)cc1OCC`, the inhibition was 0% (inactive). As for `NC(=O)CCC(NS(=O)(=O)c1ccc(Cl)cc1)C(=O)NCc1ccccc1` (stereo not given), the inhibition was -16.2% (inactive). For the molecule `O=C(/C=C/c1ccc(Cl)cc1)N(Cc1ccccc1)c1ccccn1`, the inhibition was 22.8% (inactive). On to `Nc1nc2c(s1)CCc1ccccc1-2`, for which the inhibition was -30.6% (inactive). As to `CC(C)c1ccc(C2NC(=S)NC3=C2C(=O)CC(C)(C)C3)cc1` (stereo not given), the inhibition is -9.1% (inactive). As for `COc1cc(/C=C2\SC(=N)N(c3ccc4c(c3)OCO4)C2=O)cc(OC)c1O`, the inhibition is -8.5% (inactive). For the molecule `N#C/C(=C/c1ccc(N2CCOCC2)o1)c1ccc(Cl)cc1`, the inhibition is 51.9% (active). On to `CC1=CC(=O)c2ccccc2C1=O`, for which the inhibition is -11.2% (inactive).
